DT40 TDP1 no CPT: qHTS for Inhibitors of human tyrosyl-DNA phosphodiesterase 1 (TDP1): qHTS in cells in absence of CPT; Potency, µM (doses to about 46.2 µM), inactives show top-dose activity change, negative = growth inhibition, actives largely listed as inhibitors; actives 15% (n = 420,000); DT40 Tdp1-/- hTDP1 cells, no CPT, ATP luminescence, 48 h; also: potency is read from the fitted curve at half-maximal effect; nearly all actives have a fitted effect of over 55% in size
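Readout: luminescence from CellTiter-Glo after 30 min in the dark at RT. Cells: DT40 Tdp1-/- with stable hTDP1, 400/well. Exposure: compounds alone, ≥48 hr, 37 °C.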
ELG1 repair inh: qHTS screen for small molecules that inhibit ELG1-dependent DNA repair in human embryonic kidney (HEK293T) cells expressing luciferase-tagged ELG1 | HEK293T ELG1-luciferase reporter, luminescence, 16 h; DNA damage induced by 5-fluorouridine | Potency, µM (highest dose often 46.1 µM), for inactives: top-dose activity change, negative = inhibition, most hits filed as inhibitors | actives 2.3% (n = 330,000) | AID 504467, 2011; also: potency is read from the fitted curve at half-maximal effect; nearly all actives have a fitted effect of over 55% in size
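Reporter activity after DNA damage by 5-fluorouridine is monitored. Compound-treated cells incubate 16 hr at 37 °C, then ONE-Glo is added for 30 min before luminescence reading.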
Giardia kill: Small Molecules that selectively kill Giardia lamblia: qHTS; Giardia lamblia trophozoite viability; actives 0.15% (n = 340,000); activity change, % at 7.66 µM, hits read low; in the data active = activity change below about -80%; inconclusive = between about -30% and that limit;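 also: parasites exposed to compound for two days anaerobically before the ATP read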
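Viability, read as ATP luminescence: trophozoites at 100 cells/well, compound added, 48 hrs anaerobic at 37 deg C, then 15-30 min room-temperature development before reading.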
TDP1 cell CPT: qHTS for Inhibitors of human tyrosyl-DNA phosphodiesterase 1 (TDP1): qHTS in cells in presence of CPT; Potency, µM (top dose mostly 46.2 µM), without a hit: top-dose activity change, negative = growth inhibition, usual class: inhibitors; AID 686979, 2013; chicken DT40 Tdp1-/-;hTDP1 cells + 20 nM CPT, ATP luminescence, 48 h; actives 12% (n = 420,000); also: potency is read from the fitted curve at half-maximal effect; nearly all actives have a fitted effect of over 55% in size
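Chicken DT40 Tdp1-/- cells complemented with human TDP1, 400 cells/well, exposed to compounds plus 20 nM camptothecin for at least 48 h at 37 C; viability read as ATP content by CellTiter-Glo luminescence.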
IL1B secr inh: qHTS for Inhibitors of Inflammasome Signaling: IL-1-beta AlphaLISA Primary Screen; THP-1 LPS/ATP IL-1B secretion, AlphaLISA, 16 h; active compounds read low; activity change, % at 57.5 µM; actives 4.7% (n = 360,000); in the data active = activity change below about -50%; inconclusive = mostly about -30% to -49%
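Secreted IL-1B measured by AlphaLISA bead assay after 16 h compound exposure of THP-1 cells; compounds (final up to 57.5 uM) added 1 h before LPS (250 ng/mL) and ATP (1.25 mM) stimulation; lower signal means less secretion.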
TDP1 inh: qHTS Assay for Inhibitors of Tyrosyl-DNA Phosphodiesterase (TDP1); AID 485290, 2010; Tyrosyl-DNA phosphodiesterase 1 (Homo sapiens), Q9NUW8; recombinant TDP1, AlphaScreen DNA substrate cleavage; actives 0.28% (n = 350,000); Potency, µM (highest dose often 130 µM), for inactives: at the highest dose activity change, negative = inhibition, usual class: inhibitors; also: potency is read from the fitted curve at half-maximal effect; nearly all actives have a fitted effect of over 40% in size
Target sequence (Q9NUW8 whole entry, looked up): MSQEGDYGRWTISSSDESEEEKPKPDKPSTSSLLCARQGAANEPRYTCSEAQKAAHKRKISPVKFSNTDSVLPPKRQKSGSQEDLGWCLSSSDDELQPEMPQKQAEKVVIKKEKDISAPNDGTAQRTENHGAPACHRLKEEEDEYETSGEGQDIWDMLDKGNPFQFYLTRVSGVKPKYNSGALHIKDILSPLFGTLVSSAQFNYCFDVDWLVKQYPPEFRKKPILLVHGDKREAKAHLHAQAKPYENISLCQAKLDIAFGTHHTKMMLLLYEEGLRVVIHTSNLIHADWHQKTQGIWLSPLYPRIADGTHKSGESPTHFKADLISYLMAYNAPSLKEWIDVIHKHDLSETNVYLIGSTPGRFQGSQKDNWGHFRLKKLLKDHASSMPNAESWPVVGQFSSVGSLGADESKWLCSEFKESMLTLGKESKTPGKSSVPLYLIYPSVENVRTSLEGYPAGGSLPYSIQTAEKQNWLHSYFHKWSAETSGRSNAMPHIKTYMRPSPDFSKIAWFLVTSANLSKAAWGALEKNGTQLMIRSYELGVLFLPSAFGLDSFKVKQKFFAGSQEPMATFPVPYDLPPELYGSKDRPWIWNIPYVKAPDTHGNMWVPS
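Steps: enzyme plus compound, 15 min RT; add biotin/phosphotyrosine-FITC oligonucleotide (15 nM final), react 5 min; add donor/acceptor beads (10 ug/ml final), 10 min; read AlphaScreen. Tdp1 at 1 nM final.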
The depositor's hits bear a star; ? = inconclusive; / = not tested or not shown; [ ] = remark or other dose. This is a sample that favours compounds with a hit; in the whole collection about 19% have one here. Unless noted, calls follow the shape of the dose curve; as a rule, active = well fitted curve in the direction sought with a large enough effect; inconclusive = small, poorly fitted or top-dose-only effect, or another doubt; inactive = no such curve, though single readings can be large; an effect the other way counts as inactive or inconclusive. % is scaled to controls: 0 for no effect and ±100 for the full control effect.

SMILES | DT40 TDP1 no CPT | ELG1 repair inh | Giardia kill | TDP1 cell CPT | IL1B secr inh | TDP1 inh
COc1cc(-c2nnc(SCCOc3ccccc3)o2)cc(OC)c1OC | 16µM* | / | / | ? | / | 3%
COc1ccc2nc(N=NC3=C(O)CC(C)(C)CC3=O)sc2c1 | 5.8µM* | 3% | 9 | 5.2µM* | 141 | 10%
CSCCC(NC(=O)c1ccccc1Cl)C(=O)N(C)CC(=O)Nc1ccc(N2CCOCC2)cc1 (centres undefined) | -11% | 7% | 3 | 5% | 0 | /
Cc1ccc(CCSc2ccc(C(C)C)cc2)cn1 | 26µM* | 22% | 10 | ? | -59* | 0%
Cc1ccc(NC(=O)c2nc(S(C)(=O)=O)ncc2N(Cc2ccco2)Cc2ccccc2F)c(C)c1 | 9.2µM* | / | / | 12µM* | / | 6%
O=C1C(=O)N(C2CCNCC2)CCN1Cc1ccccc1 | 13% | / | / | -25% | / | 1%
CC(C)(C)C(=O)NCCN1C(=O)S/C(=C\c2ccc([N+](=O)[O-])cc2)C1=O | 23µM* | -18% | -4 | ? | -73* | 3%
COc1ccc(NC(=O)N2CCN(c3ccc([N+](=O)[O-])cc3)CC2)cc1OC | 18µM* | -11% | 9 | ? | ? | 5%
COCCOC(=O)c1c(C)oc2ccc(O)c(CN3CCC(C)CC3)c12 (tested in a mixture with another compound) | ? | / | 2 | ? | -52* | /
CCn1cc(C(C)NC(=O)COc2ccc(Cl)cc2C)c(C)n1 (centres undefined) | 21µM* | ? | -3 | ? | 7 | 2%
CN(CC(=O)Nc1ccccc1N1CCOCC1)S(=O)(=O)c1ccc(Cl)cc1 | ? | 26µM* | -10 | 21µM* | -3 | 4%
Cc1ccc(C(=O)COc2ccccc2N2C(=O)c3ccccc3C2=O)cc1 | 2% | ? | -12 | 6% | 22 | 0%
COc1ccc2nc(N3C(=O)/C(=C/c4ccccc4)NC3=S)sc2c1 | ? | 3% | -2 | ? | 22 | 3%
COC1=CC(=O)C=C(OC)C1(O)CC(C)=O | 3.7µM* | / | -17 | 4.1µM* | 1 | /
CCCCNC(=O)[C@H]1C[C@H]1[C@@H](O)[C@H](CO)NC(=O)[C@H](Cc1ccccc1)NC(=O)OC(C)(C)C | 1% | ? | -7 | -21% | 6 | /
COc1ccc(-c2nnc(SCC(=O)NC3CC3)o2)cc1 | -5% | ? | 2 | 5% | 17 | 1%
COC(=O)CC1C(=O)NCCN1Cc1cn(-c2ccc(C)cc2)nc1-c1cccc(C)c1 (centres undefined) | ? | -13% | -1 | -28% | ? | -2%
Cc1cccc(C)c1OCC(=O)N(Cc1ccc(N(C)C)cc1)C1CCS(=O)(=O)C1 (centres undefined) | -25% | 18% | -17 | -29% | 0 | 7%
Cc1ccc(Sc2cc(C)nc(-c3ccccn3)n2)cc1 | 10µM* | ? | -9 | 6.5µM* | 34 | /
Cc1c(C(=O)NCc2ccccn2)oc2ccc(S(=O)(=O)N3CCOCC3)cc12 | -16% | ? | -2 | -22% | 32 | 2%
O=C(CCn1cnnn1)N1CCCC(Nc2ccc(F)cc2)C1 (centres undefined) | 2% | 13% | -12 | -10% | 16 | 3%[56.1 µM]
CN(C)c1ccc(/C=C(\C#N)c2ccccn2)cc1 | 23µM* | ? | -98* | -28% | -10 | 3%
CC(C)C1C(=O)N(Cc2cn(CCC3OCCO3)nn2)CCS(=O)(=O)N1Cc1ccc(-c2ccc(F)cc2)cc1 (centres undefined) | ? | / | / | ? | -4 | /
C/C(=N\N=C(/C)c1cccc(N)c1)c1cccc(N)c1 | -15% | / | 0 | -10% | -7 | /
C[C@]12CCC3c4ccc(O)cc4CCC3C1CCC2OC(=O)CCC1CCCC1 (some centres undefined) | 2% | / | / | 3% | / | 7%
SMILES | DT40 TDP1 no CPT | ELG1 repair inh | Giardia kill | TDP1 cell CPT | IL1B secr inh | TDP1 inh
Cc1ccc(Cl)cc1N1CCN(C(=O)c2cnc(N3CCOCC3)c3ccccc23)CC1 | 6.5µM* | / | / | 5.8µM* | / | 3%
Cc1cc(Br)ccc1N=C1C(=O)Nc2ccccc21 | -6% | 24% | -7 | 7% | 29 | /
COc1ccc(NC(=O)Cn2nc(C)c3nn(-c4ccc(Cl)cc4)c(C)c3c2=O)cc1 | ? | / | / | ? | / | 0%
COc1ccc(CCNC(=O)c2cc(-c3ccc(C)c(C)c3O)n[nH]2)cc1OC | 16µM* | ? | 2 | 21µM* | ? | -7%
CCCc1ccc(C(=O)O)cc1 | -4% | / | / | 0% | / | 6%
CCC(C(=O)OCC(=O)N(CC)c1c(N)n(Cc2ccccc2)c(=O)[nH]c1=O)c1ccccc1 (centres undefined) | -3% | 7% | 4 | -5% | -14 | -1%
CCN(CC)c1cc(C)c2cc(NC(=O)c3ccccc3OC)ccc2n1 | 16µM* | ? | 29 | ? | / | -2%
COc1ccc(-n2cnc(N)c2C(=O)c2cccc([N+](=O)[O-])c2)cc1 | ? | 16µM* | 10 | 16µM* | -3 | 3%
Cn1c(=O)c2cc(NC(=O)CCc3cccnc3)ccc2n1Cc1ccc(F)cc1 | ? | / | / | 16µM* | -3 | /
CCOc1ccc(S(=O)(=O)Nc2cc(SCC(=O)O)c(O)c3ccccc23)cc1 | 4.6µM* | ? | -14 | 3.7µM* | 94 | /
O=C(NNC(=S)NC(=O)c1ccccc1Cl)c1cccc([N+](=O)[O-])c1 | ? | -19% | -6 | ? | 66 | /
Cc1nc([N+](=O)[O-])cn1-c1nc2ccccn2c1[N+](=O)[O-] | -3% | -5% | -88* | 43% | 6 | 9%
Brc1ccccc1-c1nnc2sc(-c3ccc4c(c3)OCCO4)nn12 | 23µM* | ? | -2 | 12µM* | ? | 5%
COc1cccc(CNC(=O)CCCn2nc(C)c3sc4ccccc4c3c2=O)c1 | ? | / | / | 16µM* | / | 3%
CC(C(=O)NCC1CCCCC1)N(C)CC(=O)Nc1ccc(N2CCOCC2)cc1 (centres undefined) | -10% | -8% | 3 | 6% | 25 | 0%
CCN1CCN(c2ccc(S(=O)(=O)N3CCCCC3)cc2NC(=O)CC(C)c2ccccc2)CC1 (centres undefined) | ? | 26% | -10 | ? | ? | 1%
O=C(Cc1cc(C(F)(F)F)cc(C(F)(F)F)c1)Nc1c(-c2ccccc2)[nH][nH]c1=O | -15% | / | / | -3% | 19 | /
CCCCCCCCNS(=O)(=O)CCNCc1ccccc1 | ? | / | 4 | ? | ? | /

Screening data: PubChem BioAssay, National Center for Advancing Translational Sciences (NCATS)
